Sampled rows, rich in hits. Any-hit rate of the full collection: about 15%.
HCV inhibitor – inhibitors of hepatitis C virus infection; 3.4% of 340,000 active; AID 651820; Huh7.5.1 HCVcc-Cre infection, luciferase reporter, 44 h; Potency, µM (titrated, usually from 41.8 µM), inactives show at the top dose activity change, negative = inhibition, most hits filed as inhibitors; note: potency is the fitted concentration of half-maximal effect; % is set by controls: 0 for no effect and ±100 for the full control effect
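HCVcc-Cre virus at an moi near 0.5 was added right after compound to cells cultured 4 h from seeding (1,000 cells/well). Luciferase activity was determined 44 h later, 15 min after substrate addition at RT.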
Pf growth 96h – P. falciparum growth inhibition at 96 hour, primary screen for plastid delayed-death inhibitors; P. falciparum luciferase reporter growth, 96 h; Potency, µM (titrated, usually from 28.7 µM), for the others: at the highest dose activity change, negative = inhibition, most hits filed as inhibitors; 6.9% of 320,000 active; AID 504834; note: potency is the fitted concentration of half-maximal effect; % is set by controls: 0 for no effect and ±100 for the full control effect
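Cell-based qHTS: luciferase-tagged P. falciparum in erythrocytes (2% hematocrit, 0.05% parasitemia final) incubated with compounds for 96 hours, 37 C, 5% CO2; luciferase detection reagent then added and luminescence measured.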
Pf growth 48h – inhibits P. falciparum growth in the first generation, 48 h; Potency, µM (titrated, usually from 28.7 µM), for inactives: at the top dose activity change, negative = inhibition, usual class: inhibitors; AID 504832; P. falciparum luciferase growth in erythrocytes, 48 h; 5.9% of 310,000 active; note: potency is the fitted concentration of half-maximal effect; % is set by controls: 0 for no effect and ±100 for the full control effect
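Growth was read as firefly luciferase luminescence after a 48 h, 37 C, 5% CO2 exposure of compounds to reporter-bearing P. falciparum cultures (0.1% parasitemia, 2% hematocrit final) in Albumax-supplemented RPMI 1640.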
Sm TGR inh – inhibitors of Schistosoma mansoni thioredoxin glutathione reductase; 3% of 360,000 active; purified TGR, DTNB reduction, TNB absorbance 405 nm; AID 485364; Potency, µM (doses to about 114 µM), for inactives: top-dose activity change, negative = inhibition, most hits filed as inhibitors; note: potency is the fitted concentration of half-maximal effect; % is set by controls: 0 for no effect and ±100 for the full control effect; nearly all actives have a fitted effect of over 60% in size
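TGR 20 nM + NADPH 100 uM (dispensed conc.), cpd preinc 15 min RT; start with NADPH (500 uM addition) then DTNB (15 mM addition). Kinetic TNB absorbance, 405 nm filter. Four-parameter Hill fit across titration.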
HCMV antiviral – human cytomegalovirus inhibition. HFF cells, HCMV-luciferase reporter, 72 h; stronger effect = lower value. activity change, negative = inhibition, % at 57.5 µM. 4.5% of 410,000 active; in the data active = activity change below about -60%; inconclusive = no clear call, values can overlap the other calls; inactive = above about -39%; note: % is set by controls: 0 for no effect and ±100 for the full control effect
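Two compound doses tested in HFFs infected with HCMV-luciferase, MOI 1 PFU/cell, 72 h at 37C. Lysate luminescence read with OneGlo; data normalized against buffer-only and 10uM Salinomycin inhibitor controls.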
SARS PLP yeast – inhibitors of SARS-CoV papain-like protease in yeast; AID 485353; Potency, µM (series often up to 32.9 µM), without a hit: at the top dose activity, positive = growth rescue, usual class: activators; 0.19% of 330,000 active; S. cerevisiae expressing SARS-CoV PLpro, growth rescue; calls by dose curve; note: potency is the fitted concentration of half-maximal effect; 0% is about no effect; nearly all actives have a fitted effect of over 55% in size
Numbers without * were called inactive; ? = inconclusive; . = not tested or not shown; [ ] = dose if it differs, or a comment. Unless noted, calls come from the whole dose curve; as a rule, active = well fitted curve in the direction sought with a large enough effect; inconclusive = small, poorly fitted or top-dose-only effect, or another doubt; inactive = no such curve, though single readings can be large; an effect the other way counts as inactive or inconclusive.

SMILES | HCV inhibitor | Pf growth 96h | Pf growth 48h | Sm TGR inh | HCMV antiviral | SARS PLP yeast
Cc1ccc(/C=C/C(=O)NCCc2cccc(Cl)c2)o1 | -11% | -1% | -27% | 2.5µM* | -13 | -12%
COc1ccc(NC(=O)CC2C(=O)N(c3cccc(OC)c3)C(=O)N2CCC(C)C)cc1 (centres undefined) | -22% | 12µM* | . | -15% | -9 | -11%
O=C(CNC(=O)N1CC(=O)Nc2ccccc21)NCc1cccc(Cl)c1 | 16% | ? | 4% | -3% | 0 | -2%
Cc1ccc(/C=C2\SC(=S)N(CCCC(=O)NNC(=O)c3ccccc3O)C2=O)cc1 | ? | ? | ? | 12% | -93* | 2%
O=S(=O)(Nc1ccc(Cl)cc1)c1cccc2cccnc12 | 3% | 1% | -20% | 6% | -18 | 1%
Cc1cccc(C)c1OC(=O)CN(c1ccc(Cl)cc1)S(C)(=O)=O | -7% | ? | ? | 1% | 27 | -1%
O=C(Cc1cccc2ccccc12)N/N=C/c1ccc(Sc2cccc3cccnc23)o1 | . | 6.6µM* | . | -32% | -39 | 3%
O=C(NCc1ccco1)c1nc2nc(-c3cccs3)cc(C(F)(F)F)n2n1 | -27% | -2% | -15% | 32µM* | 178 | 0%
CCCC(=O)N(Cc1cc(=O)[nH]c2ccccc12)c1ccccc1OC | -10% | 12µM* | 7.4µM* | -1% | 12 | -2%
Cc1ccc(C)c(C2NC(=O)c3ccccc3N2)c1 (centres undefined) | -6% | 25% | -13% | 0% | -68* | -1%
COc1cc2cc(C(c3nnnn3Cc3ccc(F)cc3)N3CCCCCC3)c(=O)[nH]c2cc1OC (centres undefined) | 4% | ? | ? | ? | 45 | 3%
COc1ccc(CN2CCN(c3ncnc4scc(-c5ccc(F)cc5)c34)CC2)cc1 | ? | 9.3µM* | ? | 0% | 21 | 0%
Cc1cccc(CN2CCC(Oc3ccc(C(=O)N4CCCCC4)cc3)CC2)c1 | -12% | 9.3µM* | ? | 2% | 31 | 23%
O=C(O)C1CCN(S(=O)(=O)c2ccc3[nH]ccc3c2)CC1 | . | . | . | . | -20 | .
Cc1ccc2c(c1)-c1ncc(C(=O)c3ccccc3O)cc1CO2 | . | . | . | 21% | -26 | .
N#Cc1cccc(-c2csc(C(O)c3ccco3)n2)c1 (centres undefined) | . | . | . | . | 0 | .
CCOC(=O)/C(=C/Nc1ccc(F)cc1)[N+](=O)[O-] | 16% | 28% | 3% | -10% | ? | -6%
COc1cccc(-c2nc(N3CCN(C)CC3)c3ccccc3n2)c1O | ? | 0% | 0% | -9% | 129 | -1%
COc1ccc(NC(=O)NNC(=O)c2cc3ccccc3cc2O)cc1 | 1% | 35% | 6% | 2% | -25 | -2%
O=C(Nc1cc(Cl)ccc1O)c1snnc1-c1ccccc1 | 18µM* | 12µM* | ? | -13% | -100* | -3%
S=C(Nc1ccccc1)N1CCN(C(=S)Nc2ccccc2)CC1 | . | 5.2µM* | 0% | 60% | -30 | 4%
Cc1ccc(NC(=O)C(=Cc2ccc(C(=O)O)cc2)C(=O)Nc2ccc(C)cc2C)c(C)c1 | ? | ? | ? | -32% | . | -1%
CN1OC[C@@H]2CN[C@H](c3cccc(-c4ccc(C#N)cc4)c3)C[C@@H]21 | -21% | . | . | . | -23 | .
N#CC1=C(N)C(C#N)(C#N)[C@H](c2cccnc2)[C@H]2CN(C(=O)OCc3ccccc3)CC=C12 | -21% | 13µM* | ? | ? | -21 | 10%
Cc1ccc(CN2CCNC(=O)C2CC(=O)N(C)CCc2ccccc2)cc1 (centres undefined) | 0% | 7.4µM* | ? | -20% | -9 | 0%
SMILES | HCV inhibitor | Pf growth 96h | Pf growth 48h | Sm TGR inh | HCMV antiviral | SARS PLP yeast
O=C(NCC1COc2ccccc2O1)c1ccc(Cl)c(S(=O)(=O)N2CCOCC2)c1 (centres undefined) | ? | 13µM* | ? | 0% | ? | 6%
O=C(NNC1=Nc2ccccc2SC1)c1ccc(F)cc1 | ? | ? | 10µM* | 7% | ? | 0%
O=C(Cn1ccc(NC(=O)OCc2ccccc2)nc1=O)NCc1ccc2c(c1)OCO2 | 4% | 0% | 19% | 0% | 9 | 6%
COc1ccc(CC(=O)NCc2ccccc2)cc1S(=O)(=O)N1CCOCC1 | -8% | ? | -13% | 8% | 8 | -8%
COc1ccc(/C=N/Nc2nc(=O)[nH]nc2C)cc1[N+](=O)[O-] | 3% | ? | 25% | -6% | 17 | -14%
Cc1cccc(OCCN2C(=O)C(=O)c3cccc(C)c32)c1 | 31% | 9% | -16% | -9% | -31 | 22%
Cc1ccc(-n2cc(CN3CCC(O)(c4ccccn4)CC3)c(-c3ccc(F)cc3)n2)cc1 | ? | 2.3µM* | 4.7µM* | ? | ? | -1%
CC(C)NC(=S)N/N=C1\CCCCc2ccccc21 | ? | ? | ? | -20% | ? | ?
CCOC(=O)/C=C/[C@@H](CCCCOCc1ccccc1)NC(=O)C(F)(F)F | . | . | . | . | -7 | .
CCOC(=O)Cn1ncc2c3ccccc3n(CC(=O)OCC)c2c1=O | 6% | 0% | . | 1% | -13 | 0%
N#Cc1c(N2CCN(C(=O)c3ccccc3)CC2)nc(-c2ccccc2)c2c1CCCC2 | ? | 13µM* | . | 1% | ? | 2%
NC(=O)/C(=C/c1cccnc1)NC(=O)c1ccccc1 | 23% | 17% | 13% | -7% | 4 | 3%
COc1ccccc1NC(=O)Nc1ccc(F)c(F)c1 | -2% | 16%[5.75 µM] | ? | 8% | -102* | -1%
COc1ccc(CCCc2nnc(SCC(=O)Nc3ccc(F)cc3)o2)cc1C | . | . | . | -2% | 3 | .
COC(=O)c1ccc2nc(C)cc(Nc3cccc(Cl)c3C)c2c1 | . | . | . | -6% | -10 | .
O=C(CC1N=C2c3ccccc3N=C(SCc3ccccc3Cl)N2C1=O)NC1CCCCC1 (centres undefined) | . | . | . | 4% | 11 | .
Cc1ccc(Nc2nc(-c3sc(NC(=O)c4ccco4)nc3C)cs2)cc1 | ? | ? | 9.3µM* | ? | -33 | 2%
CCCC(=O)Nc1cccc(NC(=O)c2ccc([N+](=O)[O-])cc2Cl)c1 | 7.9µM* | -26% | -4% | -14% | ? | 5%
COc1ccc(OC)c(C(O)c2coc3ccc(O)c(CN4CCOCC4)c23)c1 (centres undefined) | ? | 17% | 7.4µM* | -1% | 28 | 12%
COc1ccc(C)cc1NC(=O)Nc1cccc(C(=O)O)c1 | 22% | ? | 8% | 0% | 24 | 0%

Source: PubChem BioAssay
